B1: ENSMUSG00000042529.274|Kcnj12 (ssRNA)
RNA: GGGAGUUCUACAGUCCGACGAUCGCUUCGAUAUCCGCAUGCUAGUGUGCUUACCUGCCACUCACCUCUCUAUCUAGUUGUCGAGUCUAGGGAAGGGCAGAGGGUGGGUCCUGGCCACUGGGUGCCACUGUGGGAGCCGGGGCACCUGUCAUUCUUUCUGAGUAGGUGGGCCUGUAUCCAGAGCAGGGUCUAGGGGCUCCUGCUCCCGGCUCAUCUCAGUGGCCUGAAGCAUUCAAAACUCUAGCCAGCCCCAUCCUCCUCCCUGCCAGAAUGGUCCAGUCCCUGGGCCCUGCUGGAGAGCAGCCUCUUGCGGUCGCACUAGUGUGGAAUUCUCGGGUGUCAAGG
B2: ENSMUSG00000004113.47|Cacna1b (ssRNA)
RNA: GGGAGUUCUACAGUCCGACGAUCGCUUCGAUAUCCGCAUGCUAGCUAUCACUGCACUUUGGGACUCAGCACUGGCGUCCGGGCGCGGCACAGCUACCACCACCCCGAUCAGGACCACUGGUGCUAGCUGCACCACGACCACCCAUGUACCAGCUCCAUGGGUGAGGGUUCCAGUUGAUGAGUUUUAUCAUCCGCUCUGGGCUGUGGGGUCACAGCCCUGGGAGGAGGGCCCUCACAUCUCGGCCUCUGUGGUGGAGGCUCCUGCUUCCCUCCCUCCCUCCCUUUUACACUGGAUAGACUAAUACUCUUGCGGUCGCACUAGUGUGGAAUUCUCGGGUGUCAAGG
B3: ENSMUSG00000004113.89|Cacna1b|48:52;211:215;227:232 (ssRNA)
RNA: GGGAGUUCUACAGUCCGACGAUCGCUUCGAUAUCCGCAUGCUAGACUAAUAAAGCCCUUUCUUAGAGGGACAUGGUUCUCUCUAUCCUCCACACAACUGCCUUCCUGGGUUCCAUGCCAGAUGUUGGAUCCUAAGCAGGAGGUAGCUGAGUUGAGAUGGACCCAGCAAAUCCAAAUCCUAUGUCAUGGCCUCCAGCAUCCAGGGUGGGUCCUUGGGACUUUUCUUAGGAGGGACUUUCUGAGCCUCGUGGAGACACACGUUUGUCCAAAACACACGCAUGGGAGAUAGGGUACCCCUGAAAGCCUCUUGCGGUCGCACUAGUGUGGAAUUCUCGGGUGUCAAGG
B4: ENSMUSG00000058297.451|Spock2 (ssRNA)
RNA: GGGAGUUCUACAGUCCGACGAUCGCUUCGAUAUCCGCAUGCUAAGCAAGCUUCGUGUUUCCUCAGGAGCAAGGUCACACAGGUCAGAUUAUUGUCGGUCCUGCGGGCCUCAUCCUUGAAUAAGCUGCCUGCCCAGUUCCUCCAUCCGUGUUCCUGCCUGCUCCCGUUCCCUUGUUGCGGGCAGGAGAGGUAGGGCUGUGUUGGAAAGAGUUCAACCAAAUUACGGCAGCACCACAUCUUGCCGAGCCCUGGAGCUGCCCUACUAAGAGCCUCCUUAGCCCUGGGUGCUGGGAAGGAUGGUGUACUCUUGCGGUCGCACUAGUGUGGAAUUCUCGGGUGUCAAGG
B5: ENSMUSG00000061578.871|Ksr2 (ssRNA)
RNA: GGGAGUUCUACAGUCCGACGAUCGCUUCGAUAUCCGCAUGCUAUUAGGUCAGAGGUAUCAAUACAUCUCCGGAAACAUCGUCACAGAUACCUAGAGGUACUUCAUUGAUCCCUUGAAAAGCAUGUCUUAAUUCUGUUAAGAUGUCAAUCAAGAUUACACAUCUCACUGCUUCACAGGCCAUCAGGGCCCCAUUCUGAGGUCCUGGGACACUACCCAAACCCUAGCACUCUCCCAGUGACUCUCCUAUGAGUACAUAUGCCAUCCUGCUUCCUUUGUGGCAAAACCCUGGGUCACCCAGAGACACUCUUGCGGUCGCACUAGUGUGGAAUUCUCGGGUGUCAAGG
B6: ENSMUSG00000058297.469|Spock2 (ssRNA)
RNA: GGGAGUUCUACAGUCCGACGAUCGCUUCGAUAUCCGCAUGCUACCUGCCUGCUCCCGUUCCCUUGUUGCGGGCAGGAGAGGUAGGGCUGUGUUGGAAAGAGUUCAACCAAAUUACGGCAGCACCACAUCUUGCCGAGCCCUGGAGCUGCCCUACUAAGAGCCUCCUUAGCCCUGGGUGCUGGGAAGGAUGGUGUACGUUGGGGAAGUUUGAGGUUGGAGAGAGUAAAUGUGCCUUGAGAGACCACUCAGAGGUCCCAGGAGGAACGGGGGCGGGGCUUAGCCUGGGAGUUCUGGCAGGAGGCACUCUUGCGGUCGCACUAGUGUGGAAUUCUCGGGUGUCAAGG
B7: ENSMUSG00000058297.472|Spock2|27:31 (ssRNA)
RNA: GGGAGUUCUACAGUCCGACGAUCGCUUCGAUAUCCGCAUGCUACUUGUUGCGGGCAGGAGAGGUAGGGCACACAUGGAAAGAGUUCAACCAAAUUACGGCAGCACCACAUCUUGCCGAGCCCUGGAGCUGCCCUACUAAGAGCCUCCUUAGCCCUGGGUGCUGGGAAGGAUGGUGUACGUUGGGGAAGUUUGAGGUUGGAGAGAGUAAAUGUGCCUUGAGAGACCACUCAGAGGUCCCAGGAGGAACGGGGGCGGGGCUUAGCCUGGGAGUUCUGGCAGGAGGCAAAGUUGGUGAGAGUCCUGCUCUUGCGGUCGCACUAGUGUGGAAUUCUCGGGUGUCAAGG
B8: ENSMUSG00000058297.474|Spock2 (ssRNA)
RNA: GGGAGUUCUACAGUCCGACGAUCGCUUCGAUAUCCGCAUGCUAAGGAGAGGUAGGGCUGUGUUGGAAAGAGUUCAACCAAAUUACGGCAGCACCACAUCUUGCCGAGCCCUGGAGCUGCCCUACUAAGAGCCUCCUUAGCCCUGGGUGCUGGGAAGGAUGGUGUACGUUGGGGAAGUUUGAGGUUGGAGAGAGUAAAUGUGCCUUGAGAGACCACUCAGAGGUCCCAGGAGGAACGGGGGCGGGGCUUAGCCUGGGAGUUCUGGCAGGAGGCAAAGUUGGUGAGAGUCCUGGGACAUCUUACCCUCUUGCGGUCGCACUAGUGUGGAAUUCUCGGGUGUCAAGG
B9: ENSMUSG00000058297.473|Spock2 (ssRNA)
RNA: GGGAGUUCUACAGUCCGACGAUCGCUUCGAUAUCCGCAUGCUAGCGGGCAGGAGAGGUAGGGCUGUGUUGGAAAGAGUUCAACCAAAUUACGGCAGCACCACAUCUUGCCGAGCCCUGGAGCUGCCCUACUAAGAGCCUCCUUAGCCCUGGGUGCUGGGAAGGAUGGUGUACGUUGGGGAAGUUUGAGGUUGGAGAGAGUAAAUGUGCCUUGAGAGACCACUCAGAGGUCCCAGGAGGAACGGGGGCGGGGCUUAGCCUGGGAGUUCUGGCAGGAGGCAAAGUUGGUGAGAGUCCUGGGACAUCUCUUGCGGUCGCACUAGUGUGGAAUUCUCGGGUGUCAAGG
B10: ENSMUSG00000058297.474|Spock2|15:19 (ssRNA)
RNA: B8 RNA with U58A, G59C, U60A, G61C, U62A
B11: ENSMUSG00000058297.472|Spock2 (ssRNA)
RNA: B7 RNA with A70U, C71G, A72U, C73G, A74U
B12: ENSMUSG00000058297.468|Spock2 (ssRNA)
RNA: GGGAGUUCUACAGUCCGACGAUCGCUUCGAUAUCCGCAUGCUACGUGUUCCUGCCUGCUCCCGUUCCCUUGUUGCGGGCAGGAGAGGUAGGGCUGUGUUGGAAAGAGUUCAACCAAAUUACGGCAGCACCACAUCUUGCCGAGCCCUGGAGCUGCCCUACUAAGAGCCUCCUUAGCCCUGGGUGCUGGGAAGGAUGGUGUACGUUGGGGAAGUUUGAGGUUGGAGAGAGUAAAUGUGCCUUGAGAGACCACUCAGAGGUCCCAGGAGGAACGGGGGCGGGGCUUAGCCUGGGAGUUCUGGCAGCUCUUGCGGUCGCACUAGUGUGGAAUUCUCGGGUGUCAAGG
B13: ENSMUSG00000058297.470|Spock2 (ssRNA)
RNA: GGGAGUUCUACAGUCCGACGAUCGCUUCGAUAUCCGCAUGCUAUGCUCCCGUUCCCUUGUUGCGGGCAGGAGAGGUAGGGCUGUGUUGGAAAGAGUUCAACCAAAUUACGGCAGCACCACAUCUUGCCGAGCCCUGGAGCUGCCCUACUAAGAGCCUCCUUAGCCCUGGGUGCUGGGAAGGAUGGUGUACGUUGGGGAAGUUUGAGGUUGGAGAGAGUAAAUGUGCCUUGAGAGACCACUCAGAGGUCCCAGGAGGAACGGGGGCGGGGCUUAGCCUGGGAGUUCUGGCAGGAGGCAAAGUUGCUCUUGCGGUCGCACUAGUGUGGAAUUCUCGGGUGUCAAGG
B14: ENSMUSG00000058297.470|Spock2|39:43 (ssRNA)
RNA: B13 RNA with U82A, G83C, U84A, G85C, U86A
B15: ENSMUSG00000058297.471|Spock2 (ssRNA)
RNA: GGGAGUUCUACAGUCCGACGAUCGCUUCGAUAUCCGCAUGCUACGUUCCCUUGUUGCGGGCAGGAGAGGUAGGGCUGUGUUGGAAAGAGUUCAACCAAAUUACGGCAGCACCACAUCUUGCCGAGCCCUGGAGCUGCCCUACUAAGAGCCUCCUUAGCCCUGGGUGCUGGGAAGGAUGGUGUACGUUGGGGAAGUUUGAGGUUGGAGAGAGUAAAUGUGCCUUGAGAGACCACUCAGAGGUCCCAGGAGGAACGGGGGCGGGGCUUAGCCUGGGAGUUCUGGCAGGAGGCAAAGUUGGUGAGACUCUUGCGGUCGCACUAGUGUGGAAUUCUCGGGUGUCAAGG
B16: ENSMUSG00000058297.473|Spock2|21:25 (ssRNA)
RNA: B9 RNA with U64A, G65C, U66A, G67C, U68A
B17: ENSMUSG00000058297.471|Spock2|33:37 (ssRNA)
RNA: B15 RNA with U76A, G77C, U78A, G79C, U80A

Where a chain is given by its changes, count along the chain named. Whole data set: some 9,900 sequences, median “r (bound/input frequency ratio)” near 0.7, cut for the highest 2% near 6.5. What follows is part of a selection rich in the highest values, with near analogues and random picks from the rest.

Chain of TDP-43 (Q13148 whole entry): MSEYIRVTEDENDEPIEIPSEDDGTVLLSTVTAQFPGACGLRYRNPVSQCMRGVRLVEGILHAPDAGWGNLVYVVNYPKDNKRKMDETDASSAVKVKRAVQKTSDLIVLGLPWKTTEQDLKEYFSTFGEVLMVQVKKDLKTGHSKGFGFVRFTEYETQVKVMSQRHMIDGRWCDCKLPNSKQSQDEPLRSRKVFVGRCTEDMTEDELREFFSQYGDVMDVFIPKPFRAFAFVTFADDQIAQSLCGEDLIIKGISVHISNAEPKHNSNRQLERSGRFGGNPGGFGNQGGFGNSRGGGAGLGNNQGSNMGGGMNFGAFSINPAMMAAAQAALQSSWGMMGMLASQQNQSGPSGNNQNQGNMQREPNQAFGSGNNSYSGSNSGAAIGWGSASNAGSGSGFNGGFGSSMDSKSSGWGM

This assay has as its target TDP-43 (Homo sapiens, UniProt Q13148 1-414). The assay is described as follows: RNA Bind-n-Seq with designed 260-mer pool; 25 mM Tris-HCl, 150 mM KCl, 3 mM MgCl2, BSA (printed 500 mg/mL), 20 units/mL SUPERase IN; pH not stated; 500 nM RNA pool, 1 h, 4 C; TDP-43 5, 50, 500 nM; high values mean tight binding. Particulars: protein: recombinant; tags: SBP (GST cleaved off with PreScission; pGEX-GST-SBP). The method, boiled down:
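Binding (R) is the ratio of each oligo's mapped-read-normalized abundance in the bound fraction to its abundance in the input. To obtain it, SBP-tagged recombinant TDP-43 (5, 50 or 500 nM) on streptavidin beads was incubated with 500 nM of an in vitro-transcribed 260-nt 3′ UTR oligo pool for 1 h at 4 °C in 25 mM Tris-HCl, 150 mM KCl, 3 mM MgCl2, BSA and SUPERase IN. The RNA retained after washing was released with biotin, then reverse transcribed, amplified by PCR and sequenced.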
Consider B1, for which the binding signal was 0.622 R (bound/input frequency ratio).
In the case of B2, the binding signal was 0.27 R (bound/input frequency ratio).
With B3 the figure was 0.504 R (bound/input frequency ratio); with B4, 0.383 R (bound/input frequency ratio); with B5, 0.301 R (bound/input frequency ratio).
With B6, the binding signal is 2.58 R (bound/input frequency ratio).
For B7 the value was 4.63 R (bound/input frequency ratio); for B8, 5.67 R (bound/input frequency ratio).
With B9 the figure was 6.95 R (bound/input frequency ratio); with B10, 3.2 R (bound/input frequency ratio); with B11, 7.38 R (bound/input frequency ratio).
For B12 the value was 3.47 R (bound/input frequency ratio); for B13, 8.94 R (bound/input frequency ratio); for B14, 5.26 R (bound/input frequency ratio).
With B15, the binding signal was 7.28 R (bound/input frequency ratio).
Take B16: the binding signal is 3.59 R (bound/input frequency ratio).
With B17 the figure was 4.19 R (bound/input frequency ratio).

The values are drawn from paper PMC12864922, “TDP-43 directly inhibits mRNA accumulation in neurites through modulation of mRNA stability”.
